In ChEMBL document CHEMBL1157539, “Thousands of chemical starting points for antimalarial lead identification” (Nature, 2010) one finds Inhibition data, which are given here for 40 compounds.

The first experiment concerns Plasmodium falciparum. As to the kind of experiment: GSK_TCMDC: Inhibition of Plasmodium falciparum 3D7 in whole red blood cells, using parasite LDH activity as an index of growth. Test compounds present at 2uM. It is filed as functional.
Consider `COc1ccc(CNCc2ccsc2)cc1-c1ccc(S(=O)(=O)NCCN2CCCC2)s1.O=C(O)C(F)(F)F`, for which the Inhibition – broadly, the percentage by which the read-out fell short of the control – was found to be 100%.

For the compound `COc1cc(Nc2nc(N)n(C(=O)c3ccc4c(c3)OCO4)n2)cc(OC)c1OC`, the Inhibition was 90%.

In turn, `COc1ccc2nccc([C@@H](O)CN3CCC(NCc4cc5cc(OC(F)(F)F)ccc5[nH]4)CC3)c2c1.O=C(O)C(=O)O` gave an Inhibition of 100%.

`Cc1nnc2c(NC(=O)NC3CCCC3)cc3cc(-c4ccc(CN(C)C)cc4)ccc3n12` had an Inhibition of 100%.

`C[C@H](NC(=O)[C@H](CCCCNC(=O)OC(C)(C)C)NC(=O)OC(C)(C)c1ccc(-c2ccccc2)cc1)C(=O)OCc1ccccc1` had an Inhibition of 97%.

The compound `O=C(Nc1cccc(-c2nc3ccccc3s2)c1)c1ccccc1[N+](=O)[O-]` returned an Inhibition of 85%.

In the case of `Cc1ccc2nc(C)n(C3CCN(C(=O)Cc4ccccc4C)CC3)c2c1`, the Inhibition is reported as 100%.

Compound `Cc1c(C(=O)N(C)C)sc2c1c(=O)n(Cc1ccccc1)c(=O)n2CC(=O)Nc1ccccc1F` returned an Inhibition of 97%.

Compound `Cc1cccc(C(=O)Nc2ccnc(N3CCC(N(C)Cc4ccc(C#N)cc4)CC3)c2)c1.O=C(O)C(F)(F)F` yielded an Inhibition of 94%.

Regarding `N#Cc1ccccc1C(=O)N(Cc1cncn1Cc1cccc(F)c1)CC1CC1`, the Inhibition is reported as 100%.

Compound `C=C1N(C)c2cc([N+](=O)[O-])c(N)cc2C1(C)C` had an Inhibition of 98%.

Compound `CCN(C1CCCCC1)S(=O)(=O)c1ccc(OC)c(N2CCN(C(=O)C(Cl)(Cl)Cl)CC2)c1` had an Inhibition of 100%.

For the compound `CCC(C)NS(=O)(=O)c1ccc2nc(Nc3ccc(C)c(Cl)c3)n(C(C)C(C)C)c2c1` (stereo not given), the Inhibition is recorded as 98%.

`NS(=O)(=O)c1ccc(CNc2ccc3ncc(-c4ccc(OC(F)(F)F)cc4)n3n2)cc1` returned an Inhibition of 97%.

Regarding `CC(=O)c1c(Nc2c(C)cc(C)cc2C)oc(C)cc1=O`, the Inhibition is given as 95%.

Compound `CC(C)CNCc1cccc(-c2ccc(CNC3CCN(Cc4ccccc4)CC3)cc2)c1.O=C(O)C(F)(F)F` gave an Inhibition of 100%.

With `COc1ccc(NC(=O)[C@H](CC(C)C)Nc2ccnc(NCCc3ccc(F)cc3)n2)cc1.O=C(O)C(F)(F)F`, the Inhibition was determined as 86%.

The compound `O=C(Nc1ccccc1O)c1ccc(Oc2cccc(C(=O)Nc3ccccc3O)c2)cc1` displayed an Inhibition of 97%.

`Cc1cc(N[C@@H](CC(C)C)C(=O)NCCc2ccccc2)nc(NCc2ccccc2C)n1.O=C(O)C(F)(F)F` registered an Inhibition of 93%.

Compound `FC(F)(F)c1cccc(CCNc2nccc(NCc3ccc(Cl)cc3Cl)n2)c1` displayed an Inhibition of 97%.

In turn, `CC(=O)Nc1ncc(C(=O)Nc2cccc(-c3cccc(-c4nc5cccc(C)c5[nH]4)c3)c2)s1` yielded an Inhibition of 94%.

The compound `Cc1cccc(CN2CCCC3(CCN(Cc4ccccc4O)C3)C2)c1` (stereo not given) yielded an Inhibition of 99%.

In turn, `CN1CC=C(c2csc3ccc(NC(=O)Nc4ccc(-c5ccncc5)c5ccccc45)cc23)CC1` registered an Inhibition of 93%.

In turn, `CC(=O)Nc1cccc(C(=O)Nc2cccc(-c3ccc(-c4nc5cc(C(F)(F)F)ccc5[nH]4)s3)c2)c1` came in with an Inhibition of 98%.

For the compound `COc1ccc2ncc(C#N)c(CCN3C4CCC3CC(NCc3ccc5c(n3)NC(=O)CS5)C4)c2c1.Cl` (stereo not given), the Inhibition is listed as 95%.

`Fc1ccc(CNc2ccc3ncc(-c4cccnc4)n3n2)cc1` displayed an Inhibition of 87%.

Turning to `c1cc(CNc2ncc(-c3ccsc3)c(-c3nccs3)n2)ccn1`, the Inhibition was 89%.

As to `Cc1nc2nc(N)nc(N)c2c(C)c1Cc1cccc(C(F)(F)F)c1.Cl`, the Inhibition was 89%.

With `CCN(CC)CCOc1ccc(C(O)(C#CC(O)(c2ccc(C)cc2)c2ccc(OCCN(CC)CC)cc2)c2ccc(C)cc2)cc1` (stereo not given), the Inhibition worked out at 97%.

As to `O=C(Nc1ccc(OC2CCN(Cc3ccsc3)CC2)c(Cl)c1)c1cccs1.O=C(O)C(F)(F)F`, the Inhibition is 94%.

Regarding `Cc1ccc2c(c1[N+](=O)[O-])N=NCC2Oc1ccccc1` (stereo not given), the Inhibition is 91%.

`CCNc1cc(C(=O)N[C@@H](Cc2ccccc2)[C@H](O)CNCCc2cccc(C(F)(F)F)c2)cc(N2CCCC2=O)c1.O=CO` came in with an Inhibition of 96%.

On to `COCCNCc1cccc(-c2ccc3nccc(Nc4cc(O)ccc4C)c3c2)c1`, for which the Inhibition amounted to 100%.

In the case of `Cc1cc(NCc2ccccc2)nc(NCc2ccccc2)n1`, the Inhibition stood at 91%.

As to `COc1ccccc1CCNc1nc(C)cc(N[C@@H](Cc2ccccc2)C(=O)NCc2cccs2)n1.O=C(O)C(F)(F)F`, the Inhibition is recorded as 100%.

For `CCOC(=O)CCCc1cc(NC2CCN(C)CC2)nc(Nc2ccc(OC)cc2)n1`, the Inhibition was determined as 99%.

Compound `O=c1cc(NCCCNCc2cc(Br)ccc2F)[nH]c2ccccc12` gave an Inhibition of 95%.

`Cc1[nH]cc(Br)c(=O)c1-c1ccc(Oc2ccccc2)cc1` had an Inhibition of 97%.

`CC(C)(C)c1ccc(CNCC(C)(C)c2nc(-c3ccnc(N)n3)c(-c3ccc(Cl)c(O)c3)[nH]2)cc1.Cl` displayed an Inhibition of 100%.

The compound `CCNc1cc(C(=O)N[C@@H](Cc2ccccc2)[C@H](O)CNC(C)C)cc(N2CC(c3ccccc3)CCS2(=O)=O)c1` (stereo not given in full) gave an Inhibition of 98%.

A further experiment has as its system Plasmodium falciparum. As to the kind of experiment: GSK_TCMDC: Inhibition of Plasmodium falciparum Dd2 in whole red blood cells, using parasite LDH activity as an index of growth. Test compounds present at 2uM. It is filed as functional.
`COc1ccc(CNCc2ccsc2)cc1-c1ccc(S(=O)(=O)NCCN2CCCC2)s1.O=C(O)C(F)(F)F` showed an Inhibition of 34%.

`COc1cc(Nc2nc(N)n(C(=O)c3ccc4c(c3)OCO4)n2)cc(OC)c1OC` showed an Inhibition of 40%.

`COc1ccc2nccc([C@@H](O)CN3CCC(NCc4cc5cc(OC(F)(F)F)ccc5[nH]4)CC3)c2c1.O=C(O)C(=O)O` returned an Inhibition of 82%.

With `Cc1nnc2c(NC(=O)NC3CCCC3)cc3cc(-c4ccc(CN(C)C)cc4)ccc3n12`, the Inhibition is listed as 37%.

Compound `C[C@H](NC(=O)[C@H](CCCCNC(=O)OC(C)(C)C)NC(=O)OC(C)(C)c1ccc(-c2ccccc2)cc1)C(=O)OCc1ccccc1` came in with an Inhibition of 1%.

Compound `O=C(Nc1cccc(-c2nc3ccccc3s2)c1)c1ccccc1[N+](=O)[O-]` yielded an Inhibition of 9%.

On to `Cc1ccc2nc(C)n(C3CCN(C(=O)Cc4ccccc4C)CC3)c2c1`, for which the Inhibition is 100%.

`Cc1c(C(=O)N(C)C)sc2c1c(=O)n(Cc1ccccc1)c(=O)n2CC(=O)Nc1ccccc1F` yielded an Inhibition of 98%.

Compound `Cc1cccc(C(=O)Nc2ccnc(N3CCC(N(C)Cc4ccc(C#N)cc4)CC3)c2)c1.O=C(O)C(F)(F)F` yielded an Inhibition of 6%.

Compound `N#Cc1ccccc1C(=O)N(Cc1cncn1Cc1cccc(F)c1)CC1CC1` showed an Inhibition of 92%.

`C=C1N(C)c2cc([N+](=O)[O-])c(N)cc2C1(C)C` returned an Inhibition of 83%.

Compound `CCN(C1CCCCC1)S(=O)(=O)c1ccc(OC)c(N2CCN(C(=O)C(Cl)(Cl)Cl)CC2)c1` gave an Inhibition of 85%.

Compound `CCC(C)NS(=O)(=O)c1ccc2nc(Nc3ccc(C)c(Cl)c3)n(C(C)C(C)C)c2c1` (stereo not given) came in with an Inhibition of 98%.

`NS(=O)(=O)c1ccc(CNc2ccc3ncc(-c4ccc(OC(F)(F)F)cc4)n3n2)cc1` registered an Inhibition of 99%.

For `CC(=O)c1c(Nc2c(C)cc(C)cc2C)oc(C)cc1=O`, the Inhibition is 83%.

Turning to `CC(C)CNCc1cccc(-c2ccc(CNC3CCN(Cc4ccccc4)CC3)cc2)c1.O=C(O)C(F)(F)F`, the Inhibition is given as 99%.

`COc1ccc(NC(=O)[C@H](CC(C)C)Nc2ccnc(NCCc3ccc(F)cc3)n2)cc1.O=C(O)C(F)(F)F`: the Inhibition was 22%.

Consider `O=C(Nc1ccccc1O)c1ccc(Oc2cccc(C(=O)Nc3ccccc3O)c2)cc1`, for which the Inhibition turned out to be 70%.

Compound `Cc1cc(N[C@@H](CC(C)C)C(=O)NCCc2ccccc2)nc(NCc2ccccc2C)n1.O=C(O)C(F)(F)F` yielded an Inhibition of 74%.

Consider `FC(F)(F)c1cccc(CCNc2nccc(NCc3ccc(Cl)cc3Cl)n2)c1`, for which the Inhibition was 59%.

Compound `CC(=O)Nc1ncc(C(=O)Nc2cccc(-c3cccc(-c4nc5cccc(C)c5[nH]4)c3)c2)s1` returned an Inhibition of 64%.

The compound `Cc1cccc(CN2CCCC3(CCN(Cc4ccccc4O)C3)C2)c1` (stereo not given) returned an Inhibition of 76%.

Take `CN1CC=C(c2csc3ccc(NC(=O)Nc4ccc(-c5ccncc5)c5ccccc45)cc23)CC1`: the Inhibition is on record as 99%.

The compound `CC(=O)Nc1cccc(C(=O)Nc2cccc(-c3ccc(-c4nc5cc(C(F)(F)F)ccc5[nH]4)s3)c2)c1` came in with an Inhibition of 46%.

Take `COc1ccc2ncc(C#N)c(CCN3C4CCC3CC(NCc3ccc5c(n3)NC(=O)CS5)C4)c2c1.Cl` (stereo not given): the Inhibition came to 27%.

`Fc1ccc(CNc2ccc3ncc(-c4cccnc4)n3n2)cc1` gave an Inhibition of 7%.

With `c1cc(CNc2ncc(-c3ccsc3)c(-c3nccs3)n2)ccn1`, the Inhibition is reported as 81%.

`Cc1nc2nc(N)nc(N)c2c(C)c1Cc1cccc(C(F)(F)F)c1.Cl` gave an Inhibition of 23%.

Turning to `CCN(CC)CCOc1ccc(C(O)(C#CC(O)(c2ccc(C)cc2)c2ccc(OCCN(CC)CC)cc2)c2ccc(C)cc2)cc1` (stereo not given), the Inhibition is 98%.

With `O=C(Nc1ccc(OC2CCN(Cc3ccsc3)CC2)c(Cl)c1)c1cccs1.O=C(O)C(F)(F)F`, the Inhibition is 93%.

With `Cc1ccc2c(c1[N+](=O)[O-])N=NCC2Oc1ccccc1` (stereo not given), the Inhibition was 19%.

With `CCNc1cc(C(=O)N[C@@H](Cc2ccccc2)[C@H](O)CNCCc2cccc(C(F)(F)F)c2)cc(N2CCCC2=O)c1.O=CO`, the Inhibition is recorded as 93%.

In turn, `COCCNCc1cccc(-c2ccc3nccc(Nc4cc(O)ccc4C)c3c2)c1` showed an Inhibition of 92%.

On to `Cc1cc(NCc2ccccc2)nc(NCc2ccccc2)n1`, for which the Inhibition is on record as 18%.

In the case of `COc1ccccc1CCNc1nc(C)cc(N[C@@H](Cc2ccccc2)C(=O)NCc2cccs2)n1.O=C(O)C(F)(F)F`, the Inhibition came to 73%.

Turning to `CCOC(=O)CCCc1cc(NC2CCN(C)CC2)nc(Nc2ccc(OC)cc2)n1`, the Inhibition is on record as 17%.

Consider `O=c1cc(NCCCNCc2cc(Br)ccc2F)[nH]c2ccccc12`, for which the Inhibition turned out to be 14%.

As for `Cc1[nH]cc(Br)c(=O)c1-c1ccc(Oc2ccccc2)cc1`, the Inhibition stood at 96%.

`CC(C)(C)c1ccc(CNCC(C)(C)c2nc(-c3ccnc(N)n3)c(-c3ccc(Cl)c(O)c3)[nH]2)cc1.Cl` showed an Inhibition of 54%.

Compound `CCNc1cc(C(=O)N[C@@H](Cc2ccccc2)[C@H](O)CNC(C)C)cc(N2CC(c3ccccc3)CCS2(=O)=O)c1` (stereo not given in full) yielded an Inhibition of 99%.
